Assay [1] can be described thus: P. berghei load reduction in hepatocytes – cell-based, HepG2, luciferase luminescence, HepG2 viability, primary screen (AID 624349; in the data active = parasite load remaining mostly below about 12%, no sharp cut-off; inactive = mostly above about 10%;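 note: 100% = mean of DMSO negative control wells on the same plate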). The conditions noted are these: P. berghei liver stage in HepG2, luciferase luminescence, concentration not given here; parasite load remaining: stronger effect = lower value; viability: measured here: HepG2 viability without parasites.
Assay [2] is described as follows: signal quenchers or enhancers, Cy5 substrate/SSB – biochemical, NIH Clinical Collection, E. coli SSB, artefact control for HCV NS3 helicase inhibitor project (AID 743268; call rule not given here). The conditions noted are these: Cy5-oligo bound E. coli SSB, fluorescence interference.
Assay [3] deals with Hepatitis C virus NS3 helicase. Briefly: blockers of NS3h binding to DNA – biochemical, fluorescence polarization, NIH Clinical Collection, primary screen (AID 743270; call rule not given here). The note with it: NS3 helicase binding to Cy5-dT15 DNA, stronger effect = higher value, concentration not given here. (In general: Polarisation of emitted light reports the rotation of a fluorescent probe.)
Assay [4] has as its target Single-stranded DNA-binding protein (Escherichia coli (strain K12)) (UniProt P0AGE0). Nature of the assay: SSB-ssDNA binding inhibitors – biochemical, fluorescence polarization, NIH Clinical Collection, counter-screen for HCV NS3 helicase inhibitor project (AID 743271; in the data active = inhibition above about 28%). The conditions noted are these: E. coli SSB-DNA binding, stronger effect = higher value, concentration not given here.

Assay [5] can be described thus: compounds distorting NS3 helicase fluorescence signal – biochemical, NIH Clinical Collection, artefact control for HCV NS3 helicase inhibitor project (AID 743272; call rule not given here;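 note: HCV NS3 helicase with a Cy5 labelled single stranded DNA probe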). The conditions noted are these: fluorescence interference counterscreen, HCV NS3 helicase assay; stronger effect = lower value. For orientation: Counterscreens check selectivity or assay interference.
Assay [6] concerns Neuropilin-2 / VEGF-C interaction (human). Briefly: small molecules blocking Neuropilin-2/VEGF-C interaction – biochemical, microplate binding format, z-score (AID 743281; call rule not given here). The conditions noted are these: microplate NRP2/VEGF-C binding assay; stronger effect = lower value.
The nature of assay [7]: modulation of C. elegans fzo-1 (AID 1259413; call rule not given here;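 note: fzo-1 mutant C. elegans worms in liquid wells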). The note with it: C. elegans fzo-1 modulator screen, mean read-out; stronger effect = higher value.
The subject of another assay is F380Y. Nature of the assay: BK channel mutant inhibitors and activators – cell-based, U2OS BacMam, thallium flux, beta subunits, selectivity assay, profiling panel (AID 1259406).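 Note: initial slope of Thallos dye fluorescence rise after thallium is added; log ratio against the mean of 0.3% DMSO vehicle wells on the same plate.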 The conditions noted are these: U2OS BacMam BK variants, at 30 µM.
Another assay deals with F380Y/beta1. The description is as above. The conditions noted are these: U2OS BacMam BK variants, at 30 µM.
The subject of the next assay is F380Y/beta2Delta. The description is as above. The note with it: U2OS BacMam BK variants, at 30 µM.
The subject of another assay is F380Y/beta4. Described as above. The conditions noted are these: U2OS BacMam BK variants, at 30 µM.
Assay [8] concerns the target Calcium-activated potassium channel subunit alpha-1 (Homo sapiens) + Leucine-rich repeat-containing protein 26 (Homo sapiens) (UniProt Q12791+Q2I0M4). The description is as above. The note with it: U2OS BacMam BK variants, F380Y/Slo1WT/gamma1, at 30 µM.
The subject of a further assay is R275C. The assay is described as above. The conditions noted are these: U2OS BacMam BK variants, at 30 µM.
The subject of a further assay is R275C/beta1. Described as above. The note with it: U2OS BacMam BK variants, at 30 µM.
Another assay deals with R275C/beta2Delta. The description is as above. The note with it: U2OS BacMam BK variants, at 30 µM.
The test system of the next assay is R275C/beta4. The description is as above. The note with it: U2OS BacMam BK variants, at 30 µM.
The subject of the next assay is R275C/Slo1WT/beta2. The assay is described as above. The note with it: U2OS BacMam BK variants, at 30 µM.
Assay [9] in a line: viability loss with induced miR-34 in A549 – imaging, A549 dox-inducible miR-34, nuclei and caspase counts, primary screen (AID 1347080;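 active = compounds whose cell count with miR-34 switched on is under 0.7 times the count with it off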). The conditions noted are these: A549 miR-34 inducible, Hoechst nuclei count, 48 h.
Assay [10] is described as follows: galactose survival enhancers in mitochondrial complex I cybrids – cell-based, galactose medium, ATP luminescence, primary screen (AID 1645843;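 active = z-score of at least 1.8 in each of two replicates, scored against plate mean and spread of sample wells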;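 note: positive z means more ATP and so rescue of galactose-driven cybrid death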). The note with it: complex I mutant cybrid cells, 72 h, stronger effect = higher value.
The nature of assay [11]: EMT-state selective cytotoxicity in co-culture – imaging, PC-3E GFP, TEM4-18 mCherry, primary screen (AID 1345086;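 active = compounds killing one labelled cell type while sparing the other, by normalised counts and ratio limits, not self-fluorescent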;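 note: cells exposed to compound for 72 h before imaging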;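 for red/green cell ratio (normalised): normalised mesenchymal count divided by normalised epithelial count so high means epithelial killing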). The note with it: PC-3E GFP / TEM4-18 mCherry co-culture, imaging cell counts, at 1 µM.
[12] abbreviates: measured here: relative caspase fold change +Dox/-Dox.
Setting [13] is: measured here: total cells with miR-34 induction, stronger effect = lower value.
Where [14] appears, read: measured here: total cells without miR-34 induction.

The results in this text go back to PubChem BioAssay.

Where “and” joins values, the source holds several entries; their conditions need not be identical. Equal entries are not always repeated. Calls of active or inactive are those of the source.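 Rule for the calls, unless noted: active = thallium flux through the channel raised or lowered by more than 3 SD from vehicle-only wells, actives on both sides; inactive = the rest.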

Chain of Calcium-activated potassium channel subunit alpha-1 (Homo sapiens) + Leucine-rich repeat-containing protein 26 (Homo sapiens) (Q2I0M4 whole entry, looked up, one chain of several): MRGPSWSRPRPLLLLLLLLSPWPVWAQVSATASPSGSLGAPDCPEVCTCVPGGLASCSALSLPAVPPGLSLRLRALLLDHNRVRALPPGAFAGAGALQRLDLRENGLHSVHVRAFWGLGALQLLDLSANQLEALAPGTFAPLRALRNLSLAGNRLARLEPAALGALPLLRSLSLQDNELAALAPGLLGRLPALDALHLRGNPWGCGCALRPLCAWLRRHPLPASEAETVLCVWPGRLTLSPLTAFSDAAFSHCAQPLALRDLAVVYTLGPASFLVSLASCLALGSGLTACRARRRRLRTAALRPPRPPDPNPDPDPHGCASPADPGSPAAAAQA

As a reminder, the viability is a read-out of living cells in per cent, often relative to untreated cells. The term inhibition denotes the change of the read-out against control, counted positive when it falls. Take `CN1CC[C@]2(c3cccc(O)c3)Cc3nc4ccccc4cc3C[C@H]2C1`: the parasite load remaining in assay [1] was 54.3% (inactive). The compound further displayed a viability in [1] of 65.5%. For the same compound, the figures for the fluorescence ratio in assay [2] and in assay [5] were 0.96 (inactive) and 0.98 (inactive), respectively. The inhibition in assay [3] is -8.08% (inactive); in assay [4], -1.97% (inactive). For the same compound, the z-score in assay [6] is -0.954 (inactive). Moreover, in assay [7], the mean signal is 226 (inactive).

For `C[C@]12CCC(=O)C[C@@H]1CC[C@@H]1[C@@H]2CC[C@@]2(C)[C@H]1CC[C@]2(C)O`, in assay [1], the parasite load remaining was 79.1% (inactive). Moreover, in [1], the viability was 70.4%. The fluorescence ratio in [2] was 1.04 (inactive); in [5], 0.92 (inactive). Further, the inhibition in [3] was -0.4% (inactive); in assay [4], -3.18% (inactive). Besides, the log fold change Tl+ flux in the assay with F380Y was 0.00819 (inactive); in the assay with F380Y/beta1 it was -0.00468 (inactive); in the assay on F380Y/beta2Delta, 0.0319 (inactive); in the assay on F380Y/beta4, 0.0289 (inactive); in assay [8], 0.0101 (inactive); in the assay on R275C, -0.0214 (inactive). Further, the log fold change Tl+ flux in the assay with R275C/beta1 is 0.0156 (inactive); in the assay with R275C/beta2Delta, 0.0537 (inactive); with R275C/beta4, 0.00195 (inactive); in the assay with R275C/Slo1WT/beta2, 0.012 (inactive).

In the case of `CN1CC[C@@]23CCCC[C@@H]2[C@@H]1Cc1ccc(O)cc13`, the parasite load remaining in assay [1] is 97.8% (inactive). For the same compound, in assay [1], the viability was 68.2%. For the same compound, the fluorescence ratio in assay [2] was 0.99 (inactive); in assay [5], 0.91 (inactive). The results for the inhibition in [3] and in assay [4] were -1.98% (inactive) and -3.18% (inactive), respectively. In addition, the z-score in [6] was -0.569 (inactive). Further, the mean signal in assay [7] is 229 (inactive). Moreover, the log fold change Tl+ flux in the assay on F380Y is 0.0229 (inactive); in the assay on F380Y/beta2Delta, 0.00585 (inactive); in assay [8], 0.0222 (inactive); with R275C, 0.00894 (inactive); with R275C/beta1, 0.0266 (inactive); with R275C/beta2Delta it was 0.00635 (inactive).

Take `O[C@@H]1CCCC[C@H]1N1CCC(c2ccccc2)CC1`: the parasite load remaining in assay [1] is 78.7% (inactive) and 101% (inactive). Also, the viability in assay [1] is 93.8% and 73%. Further, the fluorescence ratio in assay [2] was 0.98 (inactive); in assay [5], 0.91 (inactive). The inhibition is 1.19% (inactive) in [3] and 0.67% (inactive) in assay [4]. Also, the figures for the z-score in assay [6] and in assay [10] were -0.802 (inactive) and -0.07 (inactive), respectively. Further, in assay [7], the mean signal is 231 (inactive). Besides, the fold change is 0.933 (inactive) and 0.866 (inactive) in assay [9] (stronger effect = lower value); 1.17 and 0.745 in assay [9] (setting [12]). Moreover, the cell count is 8520 and 8230 in assay [9] (setting [13]); 9130 and 9500 in assay [9] (setting [14]).

For the compound `CC[C@@H]1/C=C/C=C/C[C@H](C)[C@@H](O)[C@](C)(O)C(=O)[C@H](C)[C@@H](O)[C@H](C)C(=O)[C@H](C)[C@@H](O)[C@H](C)/C=C/C(=O)O[C@H]2[C@@H](C)[C@@H](CC1)O[C@@]1(CC[C@@H](C)[C@@H](C[C@H](C)O)O1)[C@@H]2C`, the mean signal in [7] is 201 (inactive). For the same compound, in [11] (actives lie on both sides), the red/green cell ratio (normalised) is 0.51 (inactive). The normalised cell number in [11] (measured here: epithelial PC-3E GFP cell survival) is 1.1; in assay [11] (measured here: mesenchymal TEM4-18 mCherry cell survival) it was 0.56. Further, the fold change in assay [9] (stronger effect = lower value) is 0.872 (inactive); in assay [9] (setting [12]) it was 0.921. In addition, the cell count turned out to be 989 in assay [9] (setting [13]) and 1130 in assay [9] (setting [14]).

Consider `COC(=O)N1CCN(C(=O)Cc2ccc(Cl)c(Cl)c2)C(CN2CCCC2)C1` (stereo not drawn), for which, in [1], the parasite load remaining is 76.7% (inactive). Also, the viability in [1] amounted to 75.4%. Moreover, the values for the fluorescence ratio in assay [2] and in [5] were 1.05 (inactive) and 1.03 (inactive), respectively. In addition, the inhibition was 4.36% (inactive) in assay [3] and 2.21% (inactive) in assay [4]. The z-score in [6] is 1.19 (inactive); in [10], -0.09 (inactive) and 0.285 (inactive). The mean signal in assay [7] is 274 (inactive). Also, the fold change in [9] (stronger effect = lower value) is 0.961 (inactive); in [9] (stronger effect = lower value, cell number ratio, induced over uninduced) it was 0.883 (inactive); in assay [9] (setting [12]) it was 1.01 and 1.9. Also, the cell count in assay [9] (setting [13]) was 10100 and 8750; in [9] (setting [14]) it was 10500 and 9910. Also, the log fold change Tl+ flux is 0.0797 (inactive) with F380Y; 0.0396 (inactive) with F380Y/beta1; 0.0718 (inactive) with F380Y/beta2Delta; 0.0372 (inactive) in the assay with F380Y/beta4; -0.0265 (inactive) in assay [8]; -0.00833 (inactive) in the assay with R275C. Further, the log fold change Tl+ flux is 0.0475 (inactive) in the assay on R275C/beta1, 0.0511 (inactive) in the assay with R275C/beta2Delta, 0.0175 (inactive) in the assay on R275C/beta4 and 0.0529 (inactive) with R275C/Slo1WT/beta2.
